HT1080 IDH1KD tx: toxicity to HT-1080 IDH1 knockdown cells (counter line); HT-1080 IDH1 knockdown viability, ATP luminescence, 48 h; Potency, µM (top dose mostly 46.1 µM), most hits filed as cytotoxic; 360,000 tested, 2% active; AID 686971
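Cytotoxicity counter-line: IDH1KD HT-1080, 48 h, CellTiter-Glo. Curves classed by r2, magnitude and activity.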
HepG2 tox: kills HepG2 cells in TGF-b inhibitor counter-screen; HepG2 CAGA-GFP viability, ATP luminescence, 18 h; Potency, µM (doses to about 46.1 µM), usual class: cytotoxic; 410,000 tested, 0.76% active; AID 588856
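CellTiter-Glo luminescence gave cytotoxicity after 18 hours at 37 degrees C. The cells were HepG2 CAGA-GFP in 1% FBS DMEM, stimulated with 500 pg/mL TGF-beta after compound addition. %Activity was normalised to no-cell wells (complete cell-killing) and DMSO (no toxicity), and curves were fitted and classified.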
KB-V1 cytotox: KB-V1 MDR subline cytotoxicity; KB-V1 MDR cells viability, CellTiter-Glo, 72 h; Potency, µM (highest dose often 46.1 µM), usual class: cytotoxic; 400,000 tested, 3.4% active; further: nearly all actives have a fitted effect of over 60% in size
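Following 72 h at 37 degrees C with compound, KB-V1 cell viability was read by CellTiter-Glo luminescence, medium being phenol-red-free DMEM plus 10% FBS; concentration-response parameters came from normalized, curve-fitted qHTS data.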
HT1080-NT tox: kills 2HG-producing HT-1080-NT fibrosarcoma cells; HT-1080-NT fibrosarcoma viability, CellTiter-Glo ATP luminescence, 48 h; Potency, µM (series often up to 46.1 µM), hits mostly cytotoxic; 360,000 tested, 1.6% active;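 further: NT is the 2HG producing partner of a matched IDH1 knockdown line; nearly all actives have a fitted effect of over 55% in size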
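HT-1080-NT; 750 cells/well; 5% FBS RPMI; 48 h compound, 37 degrees C; CellTiter-Glo luminescence; curve fitting and curve-class assignment.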
KB-3-1 tox: KB-3-1 parental cell cytotoxicity; KB-3-1 viability, CellTiter-Glo ATP luminescence, 72 h; Potency, µM (doses to about 46.1 µM), usual class: cytotoxic; 400,000 tested, 1.4% active; AID 1347075; further: nearly all actives have a fitted effect of over 60% in size
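Multi-concentration cytotoxicity screen in KB-3-1 cells grown in DMEM lacking phenol red with 10% FBS. After 72 h at 37 °C with compound, ATP-dependent luminescence was recorded.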
TGFb SMAD3 inh: TGF-b pathway inhibition; HepG2 CAGA-GFP TGF-b/SMAD3 reporter, GFP fluorescence, 18 h; TGF-beta stimulated, 500 pg/mL final; Potency, µM (top dose mostly 46.1 µM), actives largely listed as inhibitors; 410,000 tested, 1.2% active; further: nearly all actives have a fitted effect of over 65% in size
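Inhibition was scored as loss of TGF-beta-induced (500 pg/mL final, 18 hours, 37 degrees C) GFP in HEPG2 cells carrying a CAGA-GFP reporter, in DMEM with 1% FBS. Well GFP was summed per cell; Activity was normalised to unstimulated and stimulated DMSO wells, then concentration-response fitting.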
Hits are given with their value; . = inactive; ? = inconclusive; / = no result given; ! = not confirmed by another sample. Shown are actives, neighbours in structure and some others; about 6.6% of the full set was active somewhere. The call rests on the fitted dose curve; in most records, active means well fitted curve in the direction sought with a large enough effect; inconclusive means small, poorly fitted or top-dose-only effect, or another doubt; inactive means no such curve, though single readings can be large; an effect the other way counts as inactive or inconclusive.

SMILES | HT1080 IDH1KD tx | HepG2 tox | KB-V1 cytotox | HT1080-NT tox | KB-3-1 tox | TGFb SMAD3 inh
CCc1cc(Cn2nc(-c3ccccc3)cc2C(=O)NCc2cccc(Br)c2)on1 | . | . | 23µM | . | ? | ?
Cc1ccnn1CC(=O)N/N=C/c1ccc([N+](=O)[O-])s1 | . | . | . | ? | ? | 11.2µM
Cn1c(N2CCN(C(c3ccccc3)c3ccccc3)CC2)nc2c1c(=O)[nH]c(=O)n2C | . | . | 21µM | . | ? | .
COc1ccc(OC)c(NC(=O)N2c3ccccc3Sc3ccccc32)c1 | / | . | . | / | . | ?
CC1=NN(C(=O)c2cccc(Cn3nc(C)c([N+](=O)[O-])c3C)c2)C(O)(C(F)(F)F)C1 (stereo not drawn) | 5.01µM | . | ? | 7.94µM | . | .
CCOC(=O)c1cc(-c2ccc(F)cc2)n(CCC(=O)Nc2cc(OC)cc(OC)c2)c1C | / | . | . | / | . | ?
CCOC(=O)c1c(C)[nH]c(C(=O)OCC(=O)NC(C)C)c1C | . | . | 23.1µM | . | . | .
Cc1cc(Cl)ccc1OCC(=O)N1CCC(c2nc3ccccc3o2)CC1 | / | . | / | / | / | ?
CC(=O)c1c(C)n([O-])c2cc(F)c(F)cc2[n+]1=O | ? | . | ? | ? | 16.4µM | .
CC(=O)Nc1cccc(-c2ccnc3c2CC(C(=O)NCc2ccncc2)O3)c1 (stereo not drawn) | . | . | . | . | ? | .
CN(C)CCCN=c1cc(-c2ccccc2)oc2ccc(Cl)cc12 | . | . | ? | . | ? | ?
Cc1ccc(-n2nc3c(N4CCC(C(=O)NCCC(C)C)CC4)nnc(C)c3c2C)cc1 | / | . | . | / | . | ?
O=C(CSc1nc2c(c(=O)[nH]1)CN(Cc1ccc3c(c1)OCO3)CC2)Nc1cccc(Cl)c1 | / | . | . | / | . | ?
Cc1nnc(SCCn2c(Br)nc3c2c(=O)n(C)c(=O)n3C)s1 | . | . | ? | . | . | .
NC(=O)Cc1ncc(C(F)(F)F)cc1Cl | . | . | . | . | . | .
Cc1ccc2nc(Cl)c3nnnn3c2c1 | 13µM | 6.31µM | ? | . | ? | ?
CC(/C=C/c1ccc(N(C)C)cc1)=N/N=C1/NC(=O)CC(C(=O)Nc2ccc(Cl)cc2)S1 (stereo not drawn) | 16.4µM | . | . | ? | . | 10µM
COc1cccc(-c2sc3ccc(OC)cc3c2-c2ccc(OCCN(C)C)cc2)c1 | ? | 14µM | ? | ? | ? | ?
CCCS(=O)(=O)NC(=O)C1(C)CCCN(C(=O)COc2ccccc2)C1 (stereo not drawn) | . | . | . | . | . | .
NNC(=O)c1sccc1OCc1ccc(F)cc1 | . | . | ? | . | . | .
Cn1c(=O)cc(OCCCC(=O)Nc2ccc(F)cc2)c2ccccc21 | / | . | ? | / | . | .
CCn1cc(C(=O)NCC(OC)OC)c(=O)c2cc(S(=O)(=O)N3CCCC3)ccc21 | . | . | . | . | . | .
Cc1ccc(-c2n[nH]c(=O)c3ccccc23)cc1S(=O)(=O)N(C)C | . | . | . | . | . | .
COc1ccc(-c2nc(N3CCN(S(=O)(=O)c4ccccc4)CC3)c3ccccc3n2)cc1 | / | . | / | / | / | .
O=C(Nc1ccc(Cl)cc1)N1CCCN(Cc2ccccc2F)C1 | 12.6µM | . | . | ? | . | .
SMILES | HT1080 IDH1KD tx | HepG2 tox | KB-V1 cytotox | HT1080-NT tox | KB-3-1 tox | TGFb SMAD3 inh
CCCCCn1c(N2CCC(Cc3ccccc3)CC2)nc2c1c(=O)[nH]c(=O)n2C | ? | 11µM | ? | 21µM | ? | ?
COc1ccc(C)cc1NC(=O)c1cc2c(s1)CCC2 | . | . | ? | . | . | .
COC(=O)Nc1ccc(S(=O)(=O)NNC(=O)c2c(O)c3ccccc3[nH]c2=O)cc1 | . | . | . | . | . | .
Cn1c(=O)oc2cc(S(=O)(=O)NC3CCCc4ccccc43)ccc21 (stereo not drawn) | . | . | . | . | . | .
COc1ccc(-n2nc(-c3ccc(C)cc3)c3cnc4cc(F)c(F)cc4c32)cc1 | / | . | . | / | . | .
Cc1nnc(N2CCC(C(=O)NCc3cccc(Cl)c3)CC2)c2nn(-c3ccccc3)c(C)c12 | / | . | . | / | . | 11.2µM
COc1ccc2nc(N=Nc3ccc(N(C)C)cc3)sc2c1 | . | . | ? | . | 13µM | .
O=C1C2C(c3ccccc3)CC=CC2C(c2ccc(C(F)(F)F)cc2)N1Cc1ccccc1 (stereo not drawn) | / | . | / | / | / | 12.6µM
COc1ccc(C2N3CC4(C)CN2CC(c2ccccc2)(C3)C4=O)cc1 (stereo not drawn) | / | . | . | / | . | ?
COC(=O)c1ccccc1OCCOCCOc1cccc2ccc(C)nc12 | . | . | ? | ? | . | .
CCOc1cc(C(=O)CSc2nnc(CNc3ccc(Cl)cc3)o2)ccc1NC(=O)CC | ? | 10µM | 21µM | . | ? | ?
CCOc1ccc(NC(=O)CN2CCN(C3c4ccccc4-c4ccccc43)CC2)cc1 | . | . | 18µM | . | . | .
COc1cccc2c(N/N=C/c3ccccc3)cc(C)nc12 | . | . | . | . | . | .
CCN(C(=O)COC(=O)CCOc1ccc(C(C)(C)C)cc1)c1c(N)n(Cc2ccccc2)c(=O)[nH]c1=O | . | . | . | . | 25.9µM | .
Cc1ccc(NC(=O)CSc2nc3ccccc3c3nc(CCn4c(C)nc5ccccc54)nn23)cc1F | / | . | ? | / | ? | .
COc1ccc(Cn2cc(CN3CC(N4CCN(Cc5ccccc5F)CC4)CS3(=O)=O)nn2)cc1 (stereo not drawn) | 23.1µM | / | . | . | . | /
CCN(CC)CCNC(=O)c1ccc(-n2c(-c3ccccc3)cc3c2CCCC3)cc1 | / | . | / | / | / | .
CC(=O)Nc1ccc(S(=O)(=O)NC2=C(N3CCN(Cc4ccccc4)CC3)C(=O)c3ccccc3C2=O)cc1 | ? | . | 18.4µM! | ? | ? | ?
CC(C)[C@H](/C=C/C[Si](C)(C)C)[C@H](C)C(O)/C=C/CCCOC(=O)C(C)(C)C (stereo partly drawn) | / | . | / | / | / | .
COc1ccc(-n2c(SCC(=O)N3CCCCC3)nc3ccccc3c2=O)cc1 | . | . | . | . | . | .
CC(Nc1cc(N2CCN(C(=O)C(C)(C)C)CC2)ccc1[N+](=O)[O-])c1ccccc1 (stereo not drawn) | . | . | 10µM | . | ? | ?
COc1cc(C2c3cc4c(cc3OC(C)(N3CCCC3)C2C)OCO4)cc(OC)c1OC (stereo not drawn) | ? | . | 2.6µM | ? | 1.5µM | .
COc1ccc(C(=O)C2CCCN(Cc3cccn3-c3ccc(Cl)cn3)C2)c(OC)c1 (stereo not drawn) | 18.4µM | . | 11.6µM | 16.4µM | ? | ?
C(=C\c1nc2ccccc2[nH]1)/c1ccccc1 | 18µM | 10µM | . | 18µM | 18µM | .
CS(=O)(=O)N(Cc1ccc(F)cc1)Cc1nc2ccccc2c(=O)[nH]1 | . | . | . | . | . | .
CC(=O)N1CCCC(C(=O)c2ccc(Oc3ccccc3)cc2)C1 (stereo not drawn) | 16.4µM | . | ? | 23.1µM | . | .
CC(C)(C)C(=O)Nc1cccc(C(=O)OCc2cc(=O)n3nc(C4CC4)sc3n2)c1 | / | . | . | / | . | .
COc1cc(C#N)ccc1OCC(=O)Nc1ccc(C)c(S(=O)(=O)N2CCOCC2)c1 | . | . | 8.2µM | . | . | .

Compound activity: PubChem BioAssay, National Center for Advancing Translational Sciences (NCATS)
